# According to PubChem BioAssay (NCATS):
# Records with an inconclusive call do not appear. Entries that show only a call come without a potency. Active and inactive are the calls of the source. Calls follow the shape of the dose curve; as a rule, active = well fitted cell-killing curve with a large enough effect; inconclusive = small, poorly fitted or top-dose-only effect; inactive = flat fitted curve, though single readings scatter.
# Assay: qHTS of pediatric cancer cell lines to identify multiple opportunities for drug repurposing: Primary screen for BT-37 cells (AID 1347094)
# Settings: BT-37 viability, CellTiter-Glo luminescence, 48 h; series mostly up to 57.3 µM
# Method in brief: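 Quantitative HTS format: each compound titrated (MIPE 11 points from 0.78 nM, NPC 8 points from 0.59 nM) onto cells plated 5 hours earlier. After 48 h at 37 degrees C, CellTiter-Glo luminescence was recorded.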
# Potency is read from the fitted curve at half-maximal effect.
row,Structure (SMILES),Potency
1,CC(C)[N+](C)(C)CC(O)COc1cccc2ccccc12 (stereo not drawn),inactive
2,C/C=C/C=N/NC(=O)c1ccncc1,inactive
3,OC[C@H]1O[C@@H]2O[C@H]3[C@H](O)[C@@H](O)[C@@H](O[C@H]4[C@H](O)[C@@H](O)[C@@H](O[C@H]5[C@H](O)[C@@H](O)[C@@H](O[C@H]6[C@H](O)[C@@H](O)[C@@H](O[C@H]7[C@H](O)[C@@H](O)[C@@H](O[C@H]8[C@H](O)[C@@H](O)[C@@H](O[C@H]1[C@H](O)[C@H]2O)O[C@@H]8CO)O[C@@H]7CO)O[C@@H]6CO)O[C@@H]5CO)O[C@@H]4CO)O[C@@H]3CO,inactive
4,CCOCCn1c(N2CCCN(C)CC2)nc2ccccc21,inactive
5,Nc1ccc(C(=O)NCC(=O)O)cc1,inactive
6,O=S(=O)(O)c1ccc(O)cc1,inactive
7,Cc1ncc(CO)c(C=O)c1O,inactive
8,CC(C)[C@@H]1CC[C@@H](C)CC1=O,inactive
9,N#CCC(=O)NN,inactive
10,C=C[C@H]1CN2CC[C@H]1C[C@@H]2[C@@H](O)c1ccnc2ccc(OC)cc12,inactive
11,OCc1ccccn1,inactive
12,O=C(O)C(Cc1cc(I)c(O)c(I)c1)c1ccccc1 (stereo not drawn),inactive
13,CC(C)NCC(O)c1ccc2ccccc2c1 (stereo not drawn),inactive
14,CC(C)Nc1cccnc1N1CCN(C(=O)c2cc3cc(NS(C)(=O)=O)ccc3[nH]2)CC1,inactive
15,C=C[C@H]1CN2CC[C@H]1C[C@H]2[C@H](O)c1ccnc2ccc(OC)cc12,inactive
16,NC1CCN(c2nc3c(cc2F)c(=O)c(C(=O)O)cn3-c2ccc(F)cc2F)C1 (stereo not drawn),inactive
17,CC(=C(CCOC(=O)C(C)C)SSC(CCOC(=O)C(C)C)=C(C)N(C=O)Cc1cnc(C)nc1N)N(C=O)Cc1cnc(C)nc1N,inactive

row,Structure (SMILES),Potency
1,CCN1/C(=C/C=C/c2sc3ccccc3[n+]2CC)Sc2ccccc21,1.35 µM (active)
2,CCN1CCN(C(=O)N[C@@H](C(=O)N[C@@H]2C(=O)N3C(C(=O)O)=C(CSc4nnnn4C)CS[C@H]23)c2ccc(O)cc2)C(=O)C1=O,inactive
3,CC(=O)OCC1=C(C(=O)O)N2C(=O)[C@@H](NC(=O)CSc3ccncc3)[C@H]2SC1,inactive
4,Nc1nc(-c2ccccc2)c(Br)c(=O)[nH]1,inactive
5,CC(=O)Nc1ccc(OCC(O)CNC(C)C)cc1 (stereo not drawn),inactive
6,OCCOCCN1CCN(C2=Nc3ccccc3Sc3ccccc32)CC1,inactive
7,CC(O)Cn1cnc2c1c(=O)n(C)c(=O)n2C (stereo not drawn),inactive
8,N[C@H](C(=O)O)[C@@H](O)c1ccc(O)c(O)c1,inactive
9,Oc1c(Cl)cc(Cl)c(Cl)c1Cc1c(O)c(Cl)cc(Cl)c1Cl,9.78 µM (active)
10,C=C[C@@]1(C)CC(=O)[C@]2(O)[C@@]3(C)[C@@H](O)CCC(C)(C)[C@@H]3[C@H](O)[C@H](OC(C)=O)[C@@]2(C)O1,inactive
11,CC(=O)Nc1ccc(OC(=O)c2ccccc2OC(C)=O)cc1,inactive
12,CC(C)(C)CC(C)(C)c1ccc(O)c(-n2nc3ccccc3n2)c1,inactive
13,CC(C)Cc1ccc(CC(=O)O)cc1,inactive
14,O=C(O)CCC(=O)Nc1ccc(S(=O)(=O)Nc2nccs2)cc1,inactive
15,CNCCc1ccccn1,inactive
16,CN1CCC(OC(c2ccccc2)c2ccccc2)CC1,inactive
